Results from article PMC5540273 (PLoS ONE, 2017).

Columns and labels:
Details in all cases: concentration: 1 μM, replicates: in singlicate; n = 1
[1] = tested on: NEK3
[2] = tested on: NEK4
[3] = tested on: NEK5
[4] = tested on: NEK6
[5] = tested on: NEK7
[6] = tested on: NEK9
[7] = tested on: T1, NIK
T1 construct: gene MAP3K14

[8] = tested on: T2, NIM1
T2 construct: gene MGC42105

[9] = tested on: NLK
[10] = tested on: T3, OSR1
T3 construct: gene OXSR1

[11] = tested on: PAK1
[12] = tested on: PAK2
[13] = tested on: PAK3
[14] = tested on: PAK4
[15] = tested on: PAK6
[16] = tested on: PAK7
[17] = tested on: T4, PCTK1
T4 construct: gene CDK16

[18] = tested on: T5, PCTK2
T5 construct: gene CDK17

[19] = tested on: T6, PCTK3
T6 construct: gene CDK18

[20] = tested on: PDGFRA
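Further: KINOMEscan kinase panel screen.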

Row | Compound | %Inh [1] [%] | %Inh [2] [%] | %Inh [3] [%] | %Inh [4] [%] | %Inh [5] [%] | %Inh [6] [%] | %Inh [7] [%] | %Inh [8] [%] | %Inh [9] [%] | %Inh [10] [%] | %Inh [11] [%] | %Inh [12] [%] | %Inh [13] [%] | %Inh [14] [%] | %Inh [15] [%] | %Inh [16] [%] | %Inh [17] [%] | %Inh [18] [%] | %Inh [19] [%] | %Inh [20] [%]
1 | O=C(Nc1n[nH]c2nc(-c3ccco3)c(Br)cc12)c1ccc(CN2CCCC2)cc1.O=C(O)[C@H](O)[C@@H](O)C(=O)O [SB-742352] | 0 | 0 | 0 | 0 | 10 | 0 | 0 | 0 | 0 | 0 | 0 | 7 | 0 | 0 | 0 | 0 | 0 | 11 | 0 | 50
2 | FC(F)(F)c1cc(Nc2nccc(-c3c(-c4ccc(Cl)cc4)nn4ncccc34)n2)ccc1Cl [GW829351] | 2 | 0 | 0 | 0 | 0 | 0 | 4 | 0 | 29 | 0 | 0 | 17 | 0 | 0 | 0 | 0 | 0 | 0 | 0 | 0
3 | CNc1nccc(-c2c(-c3ccc(F)cc3)ncn2CCCN2CCOCC2)n1 [SB-222516] | 17 | 2 | 100 | 0 | 0 | 0 | 47 | 14 | 0 | 27 | 65 | 85 | 0 | 0 | 0 | 0 | 0 | 0 | 0 | 0
4 | Fc1cccc(COc2ccc(Nc3ncnc4nn5ccccc5c34)cc2Cl)c1 [GW689066] | 0 | 0 | 0 | 0 | 0 | 4 | 0 | 13 | 7 | 3 | 15 | 15 | 8 | 15 | 0 | 0 | 0 | 0 | 0 | 0
5 | Clc1ccc(-c2cc(-c3c[nH]nc3-c3ccccn3)ccn2)cc1 [GW681251] | 3 | 8 | 36 | 0 | 0 | 2 | 30 | 16 | 11 | 2 | 3 | 0 | 2 | 39 | 1 | 0 | 0 | 0 | 12 | 0
6 | OCCOCCn1ccc2ncnc(Nc3ccc(Oc4cccc(Cl)c4)c(Cl)c3)c21 | 10 | 0 | 0 | 0 | 0 | 0 | 0 | 0 | 0 | 0 | 0 | 0 | 18 | 0 | 0 | 0 | 0 | 0 | 6 | 0
7 | O=C(Nc1ccccc1F)NC1CCN(c2ccnc(Nc3ccc(F)cc3)n2)C1 (centres unmarked) [GSK1379722] | 4 | 9 | 12 | 0 | 0 | 0 | 14 | 15 | 17 | 0 | 2 | 16 | 0 | 0 | 0 | 0 | 6 | 0 | 18 | 0
8 | COc1cc2c(Nc3cccc(NC(=O)c4ccccc4)c3)ncnc2cc1OCCCN1CCOCC1 [GSK223810] | 0 | 0 | 0 | 0 | 0 | 21 | 0 | 0 | 33 | 16 | 4 | 0 | 5 | 0 | 0 | 0 | 0 | 0 | 22 | 63
9 | CC(C)N1CCC(n2cnc(-c3ccc(F)cc3)c2-c2ccnc(N)n2)CC1 [SB-223132] | 33 | 0 | 3 | 8 | 0 | 0 | 0 | 0 | 49 | 0 | 19 | 23 | 0 | 26 | 0 | 0 | 0 | 0 | 7 | 0
10 | CC(=O)Nc1n[nH]c2ncc(-c3ccccc3)cc12 [SB-548492] | 20 | 25 | 5 | 8 | 19 | 7 | 3 | 100 | 24 | 9 | 0 | 32 | 0 | 4 | 12 | 0 | 3 | 7 | 4 | 51
11 | Fc1ccc(Nc2nccc(-c3c(-c4ccc(Cl)cc4)nn4ncccc34)n2)cc1F [GW829058] | 11 | 8 | 13 | 21 | 0 | 5 | 43 | 34 | 70 | 28 | 21 | 24 | 15 | 27 | 34 | 14 | 23 | 0 | 13 | 19
12 | CSc1ccc(NC2=C(c3ccccc3Cl)C(=O)NC2=O)cc1 [SB-342411] | 0 | 0 | 8 | 0 | 0 | 15 | 0 | 0 | 56 | 2 | 0 | 0 | 14 | 29 | 8 | 15 | 29 | 31 | 67 | 0
13 | O=C(CCO)NCCn1ccc2ncnc(Nc3ccc(Oc4cccc(C(F)(F)F)c4)c(Cl)c3)c21 | 18 | 0 | 0 | 0 | 0 | 0 | 6 | 0 | 0 | 0 | 0 | 2 | 28 | 0 | 0 | 0 | 0 | 0 | 0 | 0
14 | Clc1cc(Nc2ncnc3cc[nH]c23)ccc1OCc1ccccn1 | 22 | 6 | 0 | 16 | 0 | 7 | 0 | 35 | 0 | 2 | 10 | 29 | 39 | 10 | 29 | 7 | 2 | 19 | 19 | 29
15 | CC(C)(C)OC(=O)NC1CCCN(c2cc(-c3ccc4c(N)n[nH]c4c3)nc(N)n2)C1 (centres unmarked) [GSK2286096] | 3 | 13 | 2 | 0 | 0 | 2 | 0 | 9 | 27 | 0 | 0 | 1 | 0 | 0 | 0 | 0 | 4 | 6 | 17 | 0
16 | Cl.c1ccc(Cn2ncc3cc(Nc4ncnc5ccccc45)ccc32)cc1 [GW273749] | 2 | 0 | 18 | 0 | 1 | 15 | 0 | 3 | 0 | 10 | 5 | 0 | 0 | 0 | 15 | 6 | 0 | 0 | 23 | 0

Row | Compound | %Inh [1] [%] | %Inh [2] [%] | %Inh [3] [%] | %Inh [4] [%] | %Inh [5] [%] | %Inh [6] [%] | %Inh [7] [%] | %Inh [8] [%] | %Inh [9] [%] | %Inh [10] [%] | %Inh [11] [%] | %Inh [12] [%] | %Inh [13] [%] | %Inh [14] [%] | %Inh [15] [%] | %Inh [16] [%] | %Inh [17] [%] | %Inh [18] [%] | %Inh [19] [%] | %Inh [20] [%]
17 | Fc1ccc(-c2ncn(CCCNCc3ccccc3)c2-c2ccncc2)cc1 | 31 | 7 | 6 | 12 | 0 | 0 | 12 | 15 | 13 | 19 | 30 | 25 | 0 | 11 | 11 | 14 | 7 | 0 | 8 | 0
18 | COc1ccc(Nc2nccc(N3CCC(NC(=O)Nc4ccc5c(c4)OCO5)C3)n2)cc1 (centres unmarked) [GSK1379745] | 0 | 3 | 25 | 7 | 3 | 0 | 1 | 22 | 0 | 12 | 0 | 6 | 0 | 0 | 0 | 0 | 6 | 17 | 32 | 0
19 | Oc1ccc2ncnc(Nc3ccc(OCc4ccccc4)cc3)c2c1 [GI262866] | 0 | 0 | 7 | 0 | 1 | 10 | 8 | 7 | 7 | 0 | 22 | 29 | 87 | 0 | 0 | 0 | 10 | 0 | 13 | 0
20 | Nc1nc(-c2cccnc2)c(-c2ccnc3ccccc23)s1 [GW684083] | 2 | 20 | 0 | 0 | 0 | 4 | 29 | 66 | 9 | 11 | 0 | 4 | 20 | 0 | 0 | 0 | 0 | 0 | 11 | 0
21 | CC(C)(C)c1ccc(-n2cnc3c(N)ncnc32)cc1 [SKF-97263] | 0 | 19 | 10 | 0 | 16 | 14 | 0 | 9 | 26 | 16 | 9 | 0 | 22 | 0 | 0 | 0 | 0 | 0 | 30 | 13
22 | COc1ccc(NC(=O)c2ccc(-c3cc(-c4nnc(C)o4)ccc3C)cc2)cc1 [GW595885] | 5 | 19 | 4 | 0 | 0 | 0 | 0 | 20 | 10 | 14 | 0 | 0 | 0 | 0 | 0 | 0 | 6 | 0 | 24 | 0
23 | Nc1nc(-c2ccc3c(N)n[nH]c3c2)cc(N2CCCCC2)n1 [GSK2228768] | 0 | 3 | 4 | 0 | 0 | 0 | 0 | 0 | 0 | 7 | 2 | 20 | 6 | 0 | 0 | 0 | 5 | 0 | 9 | 0
24 | CCC(CC)(CC)n1cnc2c(N)ncnc21 [SKF-97620] | 23 | 0 | 0 | 0 | 0 | 0 | 0 | 28 | 17 | 19 | 10 | 51 | 14 | 0 | 0 | 10 | 2 | 0 | 0 | 24
25 | Cn1cc(-c2ccc3c(c2)CCN3C(=O)Cc2cccc(C(F)(F)F)c2)c2c(N)ncnc21 [GSK2606414] | 0 | 7 | 0 | 0 | 11 | 8 | 0 | 5 | 0 | 12 | 0 | 0 | 25 | 0 | 0 | 0 | 4 | 0 | 0 | 38
26 | O=C(Nc1ccccc1)Nc1ccc(Oc2ccc3nccn3n2)cc1 | 8 | 0 | 20 | 0 | 0 | 0 | 0 | 0 | 2 | 0 | 0 | 8 | 0 | 0 | 0 | 0 | 0 | 2 | 0 | 83
27 | Cn1ccc2ncnc(Oc3ccc(NC(=O)Nc4cccnc4)c(Cl)c3)c21 | 9 | 0 | 0 | 8 | 0 | 3 | 0 | 0 | 0 | 7 | 17 | 24 | 38 | 1 | 16 | 0 | 19 | 12 | 0 | 91.8
28 | Nc1nc(-c2ccccn2)c(-c2ccnc3ccccc23)s1 [GW548057] | 8 | 0 | 20 | 0 | 0 | 0 | 22 | 38 | 30 | 8 | 0 | 0 | 0 | 0 | 1 | 26 | 0 | 18 | 16 | 1
29 | COC(=O)c1cccc(NC(=O)NCCNc2ccnc(Nc3ccc(F)cc3)n2)c1 [GSK1379883] | 0 | 0 | 17 | 0 | 0 | 11 | 9 | 0 | 0 | 4 | 0 | 0 | 0 | 0 | 0 | 0 | 0 | 0 | 0 | 0
30 | CNc1nccc(-c2c(-c3ccc(F)cc3)ncn2C2CCN(C)CC2)n1 [SB-222903] | 17 | 0 | 0 | 0 | 0 | 0 | 31 | 0 | 83 | 0 | 0 | 13 | 0 | 0 | 0 | 0 | 0 | 0 | 0 | 0
31 | COc1ccc(-c2oc3ncnc(N)c3c2-c2ccc(OC)cc2)cc1 [SB-589132] | 17 | 20 | 31 | 0 | 0 | 19 | 33 | 37 | 4 | 0 | 0 | 16 | 14 | 0 | 0 | 0 | 0 | 0 | 14 | 17
